This excerpt belongs to a sample that is enriched for hits.
KDM5B inh: blocks human KDM5B histone demethylase activity | Q9UGL1 | KDM5B demethylase, FDH-coupled NADH fluorescence (FDH is formaldehyde dehydrogenase) | Potency, µM (top dose mostly 57.7 µM), most hits filed as inhibitors | 2.6% of 220,000 active | AID 1347165; active = well fitted inhibition curve with a large enough effect; note: 0% is about no effect; nearly all actives have a fitted effect of over 70% in size
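qHTS format, multiple compound concentrations. Buffer 50 mM HEPES pH 7.5/0.01% Tween-20; 200 nM KDM5BΔAP final; 10 min compound preincubation; substrate-mix levels 12.5 µM peptide, 25 µM α-KG, 0.25 mM NAD⁺; 30 min RT; ΔRFU.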
Starred values were filed as active, the others as inactive; i = inactive; ! = a repeat was not active. Potency is the fitted concentration of half-maximal effect.

SMILES	KDM5B inh
COc1ccc2nc(C)c(C(=O)OCC(=O)NCC3CCCO3)cc2c1 (configuration not stated)	i
CCOc1ccc(-c2cc3c(=O)n(CC(=O)NCc4ccc(C)cc4)ccn3n2)cc1	i
O=C(c1cccnc1)N1C[C@@H]2OCC(=O)N(CC3CC3)[C@@H]2C1	i
Cc1nc(C(=O)N2CCC(c3[nH]ncc3-c3ccccc3C)CC2)cs1	i
OCCOCCn1cnc(-c2ccccc2)c1-c1ccc(-n2cccn2)cc1	31.6µM*
COc1ccc(C)cc1-n1cnc2cc(C(=O)NC3CCCC3)ccc21	i
O=C(NCCc1csc2nc(-c3ccccc3F)nn12)c1ccco1	i
CNC(=O)C(C)Sc1nc(-c2ccccc2)c(-c2ccccc2)o1 (configuration not stated)	i
CCOC(=O)CCN(CC1CC1)C(=O)Cc1cccs1	i
C/C(=N\NC(=O)c1ccncc1)C1CC1	i
CSc1cccc(Nc2nc(N)c(C(=O)c3cccc(Br)c3)s2)c1	i
Cc1nc(CN2CC3(CCN(C)C3)c3cc(C(=O)NCC4CC4)ccc32)cs1 (configuration not stated)	28.2µM*
Cc1ccc(-c2cc(C(F)F)n3nc(C)c(Br)c3n2)cc1	i
COCC(=O)N(C1CCOCC1)C1CCN(Cc2cccnc2)CC1	i
Clc1ccccc1N/N=C/C(Br)=C/c1ccccc1	i
CCN(C(=O)CC12CC3CC(CC(O)(C3)C1)C2)c1ccccc1	i
Cc1cc2oc(=O)cc(CSc3nncn3C)c2cc1C(C)C	i
Cc1nc(-c2c3n(c(=O)n(CC(=O)Nc4ccc(Cl)cc4)c2=O)CCCCC3)no1	i
Cc1ccc(C)c(C(=O)NCc2nnc3cc(-c4nc(C5CC5)no4)ccn23)c1	14.1µM*
Cc1nc(NC(=O)CCOc2ccc(Cl)cc2)sc1C	i
c1csc(-c2nc3nccc(-c4ccncc4)n3n2)c1	28.2µM*
O=c1[nH]c(CN2CCCCCCC2)nc2c(Br)cc(Br)cc12	i
O=C(NCCNS(=O)(=O)c1cccc2nonc12)c1ccc2[nH]ccc2c1	i
Fc1ccc(CN2CCn3c(nnc3C3CCCNC3)C2)cc1 (configuration not stated)	25.1µM*!
O=C(NCc1ccccc1)N1Cc2[nH]cnc2C[C@H]1c1nc(-c2ccc3c(c2)OCO3)no1	i
SMILES	KDM5B inh
Cc1ccc(CN2C(=O)NC3(CCCN(C(=O)c4ccc(F)c(Cl)c4)C3)C2=O)cc1 (configuration not stated)	i
CC1(C)CCCN(CC(=O)c2c[nH]c3ccccc23)C1	i
CN(C)CCN(C)C(=O)c1ccc2c(c1)NC(C)(COc1ccccc1)CO2 (configuration not stated)	i
CC(=O)Nc1cccc(-c2nc(N3CCOCC3)cc3c2CN(Cc2cnn(C)c2)C3=O)c1	28.2µM*
COc1ccc(-c2[nH]nc3ncc(-c4cn[nH]c4)nc23)c(C)c1	31.6µM*
COCC(=O)N(C1CCOCC1)C1CCN(S(=O)(=O)c2cccnc2)CC1	i
Cc1c(Cl)cccc1NC(=O)c1cc2n(n1)CC(c1ccc(Cl)cc1)OC2 (configuration not stated)	25.1µM*
Nc1nc(COc2ccccc2C(=O)NCc2ccccc2)nc(Nc2ccc(F)cc2)n1	i
Cc1ccc2cc(C(=O)NCC3COc4ccccc4O3)c(C)nc2c1 (configuration not stated)	i
CCCNc1nc(-c2ccc3c(c2)CCCN3S(C)(=O)=O)cs1	i
CCC(CO)NS(=O)(=O)c1cc(Cl)c(Cl)cc1Cl (configuration not stated)	i
OCC1(Cc2ccc(F)cc2F)CCCN(c2cnc3ccccc3n2)C1 (configuration not stated)	28.2µM*
Cc1oc(-c2cccc(Cl)c2)nc1CNC(=O)Nc1ccccc1Cl	i
Cc1nc(CCC(=O)NCc2ccc3[nH]c(-c4ccccc4F)c(C)c3c2)n[nH]1	25.1µM*
CC1=CCC(c2cnc(-c3ccccc3)c(C)c2)NC1c1ccccc1 (configuration not stated)	i
O=C1NCCCCCCN(C(=O)c2ccoc2)[C@H]2C[C@H](C(=O)N3CCc4ccccc4C3)C[C@@H]12	i
Cc1ccc(C(=O)NCC(C)C)c(C)c1	i
CC(C)C(=O)NC(=S)Nc1ccc(NC(=O)c2cccc(Cl)c2)cc1	i
CC(=O)c1ccc(NC(=S)NCCSc2ccc(Cl)cc2)cc1	i
O=S(=O)(NCC(c1cccnc1)S(=O)(=O)c1ccccc1)c1ccc(Cl)cc1 (configuration not stated)	i
O=C(NC1CCCCC1)N1CCC(c2noc(-c3ccncc3)n2)C1 (configuration not stated)	i
Cc1c(C(=O)OCc2ccccc2C#N)oc2ccccc12	i
CN1[C@@H](CCC(=O)N2CCN(c3ccccc3)CC2)CNC(=O)[C@@H]2[C@H]1CCN2Cc1ccc(F)cc1	i
CC(C)(C)c1ccc(C(=O)COC(=O)c2ccc3ccccc3n2)cc1	i
Cc1ccc(S(=O)(=O)N2CCN(CCNC(=O)c3cccc(C(F)(F)F)c3)CC2)cc1	i
SMILES	KDM5B inh
CC(C(=O)NCc1nnc2ccc(-c3ccccc3)nn12)c1ccccc1 (configuration not stated)	28.2µM*
CC(=O)N1CCN(C(=O)Cn2ccc3cc(OCc4ccccc4)ccc32)CC1	i
CCOC(=O)c1c(C)c(C(=O)Nc2cccc(Cl)c2C)c(C)n1C	i
COc1c(C)cccc1-c1nc(C2CCOC2)no1 (configuration not stated)	i
CCNc1ncnc2c1CN(C1CCCNCC1)C(=O)CN2C (configuration not stated)	i
O=C(NCc1ccc(F)cc1)c1nc(-c2cccnc2)c2cnccn12	i
O=C1CCCC2=C1C(c1ccc(Cl)c(Cl)c1)c1c([nH]n(-c3ccccc3)c1=O)N2 (configuration not stated)	i
COC(=O)c1ccc(CNC(=O)c2ccc(C#N)cc2)cc1	i
Cc1ccc2nc(-c3cccnc3)cc(C(=O)NC3CC3)c2c1	i
O=C(NCc1ccccn1)c1ccc(F)cc1	i
O=C(c1ccc(Cl)cc1)N1CC2(CCN(CC3CC3)C2)OCc2ccccc21 (configuration not stated)	i
Cc1ncc(CO)c(CN2CCC3(CC2)Cc2ccccc2CNC3=O)c1O	70.8µM*
Nc1nc(SCc2noc(-c3ccccc3)n2)n[nH]1	i
Cc1cc(-c2cc3c(nc2-c2ccccc2)nc(C(=O)NC2CCN(C)CC2)n3C)ccn1	31.6µM*
CCn1cnnc1CC1CCN(C(=O)c2ccc3ccccc3n2)C1 (configuration not stated)	i
CNc1nc(-c2ccc3c(c2)OCCCO3)cs1	i
CN(C)CC(=O)Nc1ccc2n(c1=O)C[C@H]1C[C@@H]2CN(C(=O)c2ccc3ccccc3c2)C1	i
O=C(O)C/C(=C/c1ccc(Cl)s1)c1nc2ccccc2o1	i
CCCCCCNC(=S)Nc1cccc(Cl)c1	i
O=C(O)C1=NOC2CN(Cc3cccc(C(F)(F)F)c3)CC12 (configuration not stated)	100µM*
COc1ccc(C(=O)N[C@@H]2CCC[C@@H]2C(=O)N2CCN(c3cc(C)ccc3C)CC2)cn1	i
CN(C)c1cccc(-c2cnc(Nc3ccncc3)c3c2CCO3)c1	28.2µM*
CN(C)C(=O)c1ccc(NC(=O)CN2CCCC2c2ccc(Cl)cc2)cc1 (configuration not stated)	i
Cc1cn2nc(C(=O)N3CCN(c4ccccc4)CC3)cc2c(N(C)Cc2ccccc2)n1	25.1µM*
Cc1ccc(NC(=O)CSc2nc(C)c(C)n2C2CCCC2)cc1S(=O)(=O)N1CCOCC1	i
CSc1ccc(C2c3c(-c4ccccc4O)n[nH]c3C(=O)N2CCO)cc1 (configuration not stated)	i
CC(C)n1nc(OC(C)(C)C(=O)NCc2cnccn2)c2cc(CN3CCOCC3)ccc21	i

Bioassay records from PubChem BioAssay.
